# Hits are enriched below; roughly 2.4% of the tested compounds scored in any of these assays.
# D2 ag-1 – agonists of human D2 dopamine receptor (beta-arrestin) | hit rate 0.084% among 360,000 | activation, % (concentration not given with the values) | DiscoveRx PathHunter D2 beta-arrestin, luminescence, 90 min; 100% = 57 uM dopamine signal | AID 624465; in the data active means activation above about 40%
# Target sequence (P14416 whole entry, looked up): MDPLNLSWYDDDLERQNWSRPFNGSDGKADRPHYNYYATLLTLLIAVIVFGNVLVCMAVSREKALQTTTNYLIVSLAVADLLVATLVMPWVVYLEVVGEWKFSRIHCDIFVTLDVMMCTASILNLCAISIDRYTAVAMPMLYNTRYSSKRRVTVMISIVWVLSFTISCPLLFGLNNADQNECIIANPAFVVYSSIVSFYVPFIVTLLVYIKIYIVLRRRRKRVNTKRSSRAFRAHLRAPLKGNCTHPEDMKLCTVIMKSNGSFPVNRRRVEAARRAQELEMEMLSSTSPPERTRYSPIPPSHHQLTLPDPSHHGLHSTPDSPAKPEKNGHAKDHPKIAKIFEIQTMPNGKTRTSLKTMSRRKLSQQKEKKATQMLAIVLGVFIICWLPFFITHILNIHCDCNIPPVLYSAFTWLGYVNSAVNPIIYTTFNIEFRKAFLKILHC
#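 Agonist mode: compounds alone added to overnight-plated D2 PathHunter cells for 90 min at 37 C, with 57 uM final dopamine (EC100) defining full response. Beta-arrestin recruitment detected by chemiluminescent reagent, read after 1 h at ambient temperature.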
# D2 PAM-1 – positively modulates the human D2 dopamine receptor allosterically; P14416; HEK293 T-REx D2, calcium flux, EC20 dopamine potentiation; potentiation, % at 10 µM; hit rate 0.34% among 340,000; AID 485347;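 active means potentiation over 3 SD above the plate norm, cut at about 30% in these data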; further: 0% is about no effect
#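 Potentiation of an EC20 dopamine calcium response is measured in a force-coupled, tetracycline-inducible Hek293 Trex D2 line. Compound-only kinetic reads over 180 s flag agonists before dopamine addition.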
# D2 ag-2 – activates the human D2 dopamine receptor. HEK293 T-REx D2 cells, calcium flux agonist mode. activation, % at 2 µM. hit rate 0.53% among 340,000. AID 485358;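 active means activation over 3 SD above normal in the single-dose calcium agonist read, cut at about 30% in these data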; further: 0% is about no effect
#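 HEK293 Trex D2 cells, tetracycline-induced, o/n 30 C 5% CO2; no-wash Ca dye, RT 30–90 min; 10-cycle baseline, 23 nl cpd added, kinetic Ca read 180 s; agonist hits = positive Ca response.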
# D2 PAM-2 – potentiates the human D2 dopamine receptor allosterically; hit rate 0.23% among 360,000; potentiation, % (test concentration not listed); P14416; DiscoveRx D2 beta-arrestin cells, luminescence, 90 min; 100% = 57 uM dopamine signal; in the data active means potentiation above about 50%
#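 PathHunter D2 cells, attached overnight at 37 deg C, received compound in DMSO plus dopamine at EC20 (50 nM final) for 90 min at 37 deg C. Beta-arrestin recruitment was read as luminescence after 1 h with detection reagent at ambient temperature.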
# D2 antag – antagonizes the human D2 dopamine receptor | AID 485344 | hit rate 2% among 340,000 | inhibition, % at 10 µM | HEK293 TREx D2 cells, calcium flux, dopamine EC80 | P14416; in the data active means inhibition above about 30%; inactive means below that, where a call was filed; further: 0% is about no effect
#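 In this primary screen, negative modulation is detected by tracking calcium flux after an EC80 dopamine challenge in inducible HEK293 T-REx D2 cells preexposed to test compound for 180 s.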
# * = called active by the depositor; ? = inconclusive; / = no result shown.
SMILES,D2 ag-1,D2 PAM-1,D2 ag-2,D2 PAM-2,D2 antag
Cc1oc2c(C)c3oc(=O)c(CC(=O)N4CCCCC4)c(C)c3cc2c1C,/,-1.7,0.2,/,/
CC(=O)c1c(C)[nH]c(C(=O)COC(=O)C2CC2)c1C,1.5,-1.5,-3.0,1.4,32.4*
O=C(NCc1ccc(Cl)cc1)C1CCCN(c2cnccn2)C1 (configuration not stated),-3.1,-3.8,-1.3,-10.7,36.2*
CCc1ccc2[nH]c(=O)c(C(c3nnnn3Cc3ccccc3)N3CCOCC3)cc2c1 (configuration not stated),0.8,-6.2,-0.3,0.8,36.4*
CC(=NCCc1ccccc1)C1=C(O)CSC1=O,0.1,1.4,35.0*,?,-12.2
CCOC(=O)N1CCN(C(=O)c2cc(C)no2)CC1,-3.1,30.1*,0.3,-2.3,20.6
Cc1ccc(C)c(OCCC(=O)NNC(=O)c2ccccc2)c1,0.6,-4.2,0.5,-8.5,-28.5
CC(C)C(C(=O)Nc1ncn[nH]1)N1C(=O)c2ccccc2C1=O (configuration not stated),-1.9,30.6*,0.4,1.9,2.8
Brc1ccc(C2Nc3cccc4cccc(c34)N2)o1,8.0,4.1,0.1,61.3*,-8.4
COc1ccccc1NC(=O)CSc1nncn2c1cc1sccc12,/,-0.3,-0.5,/,/
CC1=C(C(=O)OCc2ccccc2)C(c2ccccc2Br)NC(=O)N1 (configuration not stated),97.5*,1.3,1.0,?,0.4
CC(=O)Nc1ccc(C)cc1NC(C)=O,-2.5,-4.5,-0.6,6.3,34.8*
COc1ccc(S(N)(=O)=O)cc1-c1nnc2c3ccccc3c(C)nn12,0.6,-3.4,0.0,-0.1,30.1*
COc1cc(NC(=S)N2CCN(c3ccccn3)CC2)c(OC)cc1Cl,7.3,-8.5,34.2*,-3.5,12.1
CN(C)c1ccc(C(=O)/C=C/c2cccnc2)cc1,-3.3,/,/,-12.9,/
O=C(NC1CCN(Cc2ccccc2)CC1)c1ccc(S(=O)(=O)NCc2ccco2)cc1,-2.9,-15.0,0.5,-32.2,35.6*
COc1ccc(Br)cc1/C=C/C(=O)Nc1ccc(C)cc1,1.7,-20.4,-0.1,-16.0,73.6*
Cn1cccc([N+](=O)[O-])c1=O,-4.5,/,/,-15.8,/
CC(=O)c1ccc(NC(=O)CCc2c(C)nn(-c3ccc4nnc(C)n4n3)c2C)cc1,/,/,0.9,/,/
COc1ccc(CCNC(=O)C(=O)NCC(c2ccco2)S(=O)(=O)c2ccccc2)cc1OC (configuration not stated),/,-5.7,-3.3,/,/
CS(=O)(=O)c1ccccc1C(=O)Nc1ccccc1Cc1ccccc1,1.4,-6.6,0.5,-0.6,-13.7
COc1cc2c(cc1NC(=O)COc1cc(C)ccc1C)oc1ccccc12,/,5.9,0.7,/,/
Cc1cc(C(=O)COC(=O)Cn2cnc3c2c(=O)n(C)c(=O)n3C)c(C)n1C,-0.9,8.8,0.3,-8.6,45.0*
CC1(C)Cc2cccc(C(=O)NC3CCN(Cc4ccccc4)CC3)c2O1,-0.2,-18.8,0.3,-21.3,73.4*
Fc1ccc(C(c2ccc(F)cc2)N2CCN(C/C=C/c3ccccc3)CC2)cc1,-2.1,-25.3,-1.3,-30.0,64.5*
SMILES,D2 ag-1,D2 PAM-1,D2 ag-2,D2 PAM-2,D2 antag
CCCNCC(O)COc1ccccc1C(=O)CCc1ccccc1 (configuration not stated),/,/,/,/,35.1*
Cc1cc2c(cc3c(SCc4ccc(Cl)cc4)nncn32)o1,/,3.4,0.8,/,/
COc1ccc(Cl)cc1NS(=O)(=O)c1cccc(C(=O)NCC(c2ccco2)N2CCCC2)c1 (configuration not stated),-7.1,-22.2,0.2,-49.5,38.5*
Cc1ccc(CNS(=O)(=O)c2cc3c(cc2Cl)NC(=O)CO3)o1,/,11.9,-0.6,/,/
C#CCNC(=O)/C=C/c1ccc(C)cc1,-1.8,4.4,0.0,-13.1,39.7*
Cc1nc2ccc(NC(=O)c3ccc(Cl)c([N+](=O)[O-])c3)cc2s1,-2.5,7.3,0.3,3.5,-14.7
Cc1cccn2c(=O)c(C(=O)NCc3cccc(F)c3)cnc12,/,5.5,0.5,/,/
COc1ccc(-c2cc(C(F)(F)F)n3nc(C(=O)NCc4ccco4)cc3n2)cc1,-2.4,16.2,0.3,-8.0,13.7
CCCN1CCc2nc(N3CCN(c4ncccn4)CC3)ncc2C1,/,-16.5,/,/,/
Cc1ccc(NC(=O)CC2S/C(=N/N=C/c3ccco3)NC2=O)cc1Cl (configuration not stated),0.4,-1.6,0.7,-9.5,32.7*
Cc1cccc(/C(N)=N/OC(=O)c2ccco2)c1,12.6,-3.9,0.5,56.1*,1.1
CCOC(=O)[C@@H]1[C@H]2COc3ccc(Br)cc3[C@H]2N2C(=O)N(c3ccc(Br)cc3)C(=O)[C@]12C,1.3,-11.4,0.5,-27.2,-4.5
Cc1ccc(CN2C(=O)SC(Nc3ccc(Cl)cc3)C2=O)cc1 (configuration not stated),/,-9.7,0.0,/,/
OCCOCCN1CCN(C(c2ccccc2)c2ccc(Cl)cc2)CC1 (configuration not stated),-4.0,-28.9,1.7,-36.0,72.0*
OCC1(Cc2ccccc2)CCN(Cc2cnn(-c3ccccc3F)c2)CC1,-2.1,-21.5,0.3,-18.4,31.2*
COc1ccccc1NS(=O)(=O)c1ccc(C(=O)NCC(c2ccco2)N(C)C)cc1 (configuration not stated),-0.7,-11.9,0.5,-3.1,-12.2
Cc1cc(C(F)F)n2nc(C(=O)Nc3c(C)cccc3C)nc2n1,/,-8.5,0.2,/,/
CC(C)n1cnc2c(N(C)c3ccccc3)nc(N(CCN(C)C)Cc3ccccc3)nc21,2.1,-17.7,-0.2,-23.3,33.8*
OCC1(Cc2ccc(Cl)cc2)CCN(Cc2ccccc2F)CC1,-4.6,-16.9,1.1,-25.2,-4.5
Cc1ccc(NC(=O)CCc2nc(-c3ccccc3F)no2)c(C)c1,/,-1.1,-0.7,/,/
COc1ccccc1-c1nc(S(=O)(=O)c2ccccc2)c(N2CCC(C)CC2)o1,/,0.9,/,/,/
Fc1ccc(CSc2ncnc3c2oc2ccccc23)cc1,3.7,1.6,2.1,0.0,3.7
COc1ccc(NC(=O)Cn2c(=O)n(-c3cccc(C(F)(F)F)c3)c(=O)c3sccc32)cc1,/,3.5,-0.6,/,/
CC(C)Cc1ccc(S(=O)(=O)Nc2cc3c(cc2N2CCOCC2)n(C)c(=O)c(=O)n3C)cc1,/,-5.3,2.0,/,/
CCOc1ccccc1NC(=O)CSc1nnnn1-c1ccc(C(=O)OC)cc1,-1.4,8.0,-0.6,-6.9,49.9*
C(=N\N1CCOCC1)/c1nc(-c2ccccc2)n2ccccc12,2.2,0.7,1.0,-2.0,43.4*
O=c1c2cnn(-c3ccc(Cl)cc3)c2ncn1Cc1ccc(Cl)cc1Cl,/,-2.4,0.8,/,/
CC(=O)Nc1sc(N/N=C\c2ccccc2Cl)nc1-c1cccs1,14.0,22.6,-1.5,54.8*,-10.9

# Screening data deposited in PubChem by National Center for Advancing Translational Sciences (NCATS).
